# Screening results as filed in PubChem BioAssay.
# DT40 TDP1 no CPT = qHTS for Inhibitors of human tyrosyl-DNA phosphodiesterase 1 (TDP1): qHTS in cells in absence of CPT; Potency, µM (doses to about 46.2 µM), for the others: at the top dose activity change, negative = growth inhibition, most hits filed as inhibitors; hit rate 15% among 420,000; DT40 Tdp1-/- hTDP1 cells, no CPT, ATP luminescence, 48 h; further: potency means the concentration at half of the fitted maximal effect; nearly all actives have a fitted effect of over 55% in size
#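 DT40 Tdp1-/-;hTDP1 cells, no CPT (DMSO vehicle only), 400 cells/well; compounds pin-transferred; ≥48 hr, 37 °C; CellTiter-Glo 30 min RT dark, luminescence read.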
# TDP1 cell CPT = growth inhibition of DT40 Tdp1-/-;hTDP1 cells with camptothecin (screen for TDP1 inhibitors) | chicken DT40 Tdp1-/-;hTDP1 cells + 20 nM CPT, ATP luminescence, 48 h | hit rate 12% among 420,000 | Potency, µM (highest dose often 46.2 µM), for the others: at the top dose activity change, negative = growth inhibition, usual class: inhibitors; further: potency means the concentration at half of the fitted maximal effect; nearly all actives have a fitted effect of over 55% in size
#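 Chicken DT40 Tdp1-/- cells complemented with human TDP1, 400 cells/well, exposed to compounds plus 20 nM camptothecin for at least 48 h at 37 C; viability read as ATP content by CellTiter-Glo luminescence.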
# VP16 counter = counter-screen for ROR gamma inhibitors: Gal4-VP16 reporter. Drosophila S2 Gal4-VP16 UAS-luciferase, luminescence, 20 h. hit rate 3.5% among 310,000. Potency, µM (titrated, usually from 53.6 µM), for inactives: at the top dose activity, negative = inhibition, most hits filed as inhibitors;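 further: Gal4-VP16 expression switched on by copper sulfate through the metallothionein promoter; potency means the concentration at half of the fitted maximal effect; nearly all actives have a fitted effect of over 50% in size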
# LDHA block = inhibitors of human lactate dehydrogenase A; P00338; purified LDHA, NADH/diaphorase-resazurin fluorescence; hits give low values; activity change, % (values are at about 110 or 230 µM); hit rate 0.15% among 480,000; in the data active means activity change below about -30%; inconclusive means mostly about -25% to -30%;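 further: plate controls were DMSO wells for no effect and wells without enzyme for full effect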
#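 Resorufin fluorescence (ex540/em590), read at 0 and 20 min after diaphorase/resazurin addition, reports the NADH left after a 5 min room-temperature reaction of 2 nM human LDH5 with 0.06 mM NADH and 0.2 mM pyruvate.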
# RORg inh = blocks mouse ROR gamma transcriptional activity; P51450; Drosophila S2 Gal4-RORgamma UAS-luciferase reporter, 20 h; hit rate 5.4% among 310,000; Potency, µM (top dose mostly 53.6 µM), inactives show at the highest dose activity change, negative = inhibition, hits mostly inhibitors; further: potency means the concentration at half of the fitted maximal effect; nearly all actives have a fitted effect of over 60% in size
# Target sequence (P51450 whole entry, looked up, the tested form may be a part): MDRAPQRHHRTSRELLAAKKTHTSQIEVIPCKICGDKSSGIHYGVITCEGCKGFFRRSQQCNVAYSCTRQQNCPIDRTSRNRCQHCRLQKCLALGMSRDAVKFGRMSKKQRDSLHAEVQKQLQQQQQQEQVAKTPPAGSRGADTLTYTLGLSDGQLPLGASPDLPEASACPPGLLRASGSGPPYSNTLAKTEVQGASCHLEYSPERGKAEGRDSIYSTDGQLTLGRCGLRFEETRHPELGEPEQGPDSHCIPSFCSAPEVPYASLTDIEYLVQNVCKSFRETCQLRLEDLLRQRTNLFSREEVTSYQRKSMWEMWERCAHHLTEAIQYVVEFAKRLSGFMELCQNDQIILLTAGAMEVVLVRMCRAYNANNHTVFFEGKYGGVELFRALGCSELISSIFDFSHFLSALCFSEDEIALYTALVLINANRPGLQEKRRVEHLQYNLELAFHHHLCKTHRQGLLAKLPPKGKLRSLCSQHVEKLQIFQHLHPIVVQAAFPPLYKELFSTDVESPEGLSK
#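 Compounds are pin-transferred onto Drosophila Schneider cells expressing a copper-inducible Gal4–ROR gamma transactivation domain fusion. After 1 hr, copper sulfate is added to 700 uM final; luciferase is read 20 hr later.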
# IL-1B inflam inh = blocks inflammasome-driven IL-1 beta release; THP-1 LPS/ATP IL-1B secretion, AlphaLISA, 16 h; hits give low values; activity change, % at 57.5 µM; hit rate 4.7% among 360,000; AID 743279; in the data active means activity change below about -50%; inconclusive means mostly about -30% to -49%
#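 Secreted IL-1B measured by AlphaLISA bead assay after 16 h compound exposure of THP-1 cells; compounds (final up to 57.5 uM) added 1 h before LPS (250 ng/mL) and ATP (1.25 mM) stimulation; lower signal means less secretion.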
# The depositor's hits bear a star; ? = inconclusive; nt = no result given. A selection: hits, their analogues and other compounds. The true share with any hit is near 18%. Unless noted, the call rests on the fitted dose curve; in most records, active means well fitted curve in the direction sought with a large enough effect; inconclusive means small, poorly fitted or top-dose-only effect, or another doubt; inactive means no such curve, though single readings can be large; an effect the other way counts as inactive or inconclusive. Unless noted, on the % scale 0 is the no-effect control and ±100 the full control effect.
SMILES,DT40 TDP1 no CPT,TDP1 cell CPT,VP16 counter,LDHA block,RORg inh,IL-1B inflam inh
CCOC(=O)C(NC(=O)c1ccc(OC)cc1)(Nc1ccc(OC)cc1)C(F)(F)F (stereo unspecified),nt,nt,nt,3.0,nt,nt
CC(C)c1ccc(-c2noc(SCC(=O)N3CCN(c4ccccc4F)CC3)n2)cc1,20.6µM*,23.1µM*,nt,1.3,nt,nt
CCCC1=Nc2cc(C(=O)NCCN3CCOCC3)ccc2Sc2ccccc21,1.0%,-25.9%,-2.1%,-4.6,0.4%,5.7
CC(C)CN(C(=O)COC(=O)CCSc1ccc(Cl)cc1)c1c(N)n(Cc2ccccc2)c(=O)[nH]c1=O,18.4µM*,?,nt,-0.6,nt,1.8
c1ccc(-c2nc3ccccc3s2)cc1,nt,nt,nt,-2.9,nt,nt
CC(=O)c1ccc(Sc2ccc(F)cc2)c(F)c1,nt,nt,nt,7.4,nt,nt
Cc1ccc(C(=O)OCc2ccc(C#N)cc2)cc1,nt,nt,nt,-3.2,nt,nt
Clc1cccc(Cc2c(C3CCCCC3)nc3ccc(Br)cn23)c1,?,23.1µM*,nt,-2.9,nt,20.2
COc1ccc(C(=O)Nc2ccc(Cl)cc2C(=O)N2CCCCCC2)cc1,nt,nt,nt,-12.7,nt,nt
CC(C)CCNC(=O)CSCc1coc(-c2ccc(Cl)cc2)n1,nt,nt,nt,-7.7,nt,nt
CCOC(=O)c1cnn(-c2nc3sc4c(c3c(=O)[nH]2)CCCC4)c1N,nt,nt,0.794µM*,nt,0.562µM*,nt
CC(Sc1ncnc2nc[nH]c12)C(=O)NCCc1c[nH]c2ccc(Cl)cc12 (stereo unspecified),nt,nt,nt,13.2,nt,nt
COc1cccc(NC(=O)CSC2=Nc3ccccc3C3=NC(CCC(=O)NC4CCCCC4)C(=O)N23)c1 (stereo unspecified),?,?,nt,-7.0,nt,nt
O=c1c2ccccc2cnn1CN1CCN(S(=O)(=O)c2ccccc2Cl)CC1,nt,nt,nt,2.7,nt,nt
COC(=O)c1cc(S(=O)(=O)N(C)CC(=O)N2CCN(c3ccccc3F)CC2)cn1C,nt,nt,nt,-1.0,nt,nt
Cn1nc(CC(=O)Nc2ncc(Br)s2)c2ccccc2c1=O,?,10.3µM*,1.5%,-0.6,?,14.7
CCOC(=O)c1cc(-c2ccccc2)sc1NC(=O)C(C)OC(=O)c1cccnc1Cl (stereo unspecified),23.1µM*,23.1µM*,-3.3%,-2.7,27.9%,-0.4
CCc1ccc(N=C2NC(=O)/C(=C/c3cc(Br)c(OCC(=O)O)c(OC)c3)S2)cc1,-1.9%,-9.9%,-11.5%,-1.1,?,35.7
CCOc1cc2ccccc2cc1C(=O)Nc1nnc(CC)s1,nt,nt,nt,-4.4,nt,nt
Cc1cccc(NC(=S)/N=C(\N)Nc2nc(C)c3ccc(C)cc3n2)c1,11.6µM*,14.6µM*,3.55µM*,-11.0,1µM*,-5.7
CC(C)c1ccc(-n2nnnc2SCc2nc3ccccc3o2)cc1,nt,nt,nt,2.9,nt,nt
Cc1ccc(-c2[nH]c3ccccc3c2C=O)cc1C,nt,nt,nt,22.5,nt,nt
O=C(c1ccc(S(=O)(=O)NCc2cccs2)cc1)N1CCCC1,nt,nt,nt,-4.9,nt,nt
O=C(O)c1ccc(CS(=O)c2ccc(F)cc2)o1 (stereo unspecified),nt,nt,nt,5.2,nt,nt
Cc1ccc2nc(/C(C#N)=C\c3ccc(-c4cc(C(=O)O)cc(C(=O)O)c4)o3)[nH]c2c1,nt,nt,nt,25.0,nt,nt
SMILES,DT40 TDP1 no CPT,TDP1 cell CPT,VP16 counter,LDHA block,RORg inh,IL-1B inflam inh
O=C(Nc1nc2ccccc2n1CCN1CCCC1)C1CCCCC1,-4.6%,-6.6%,10µM*,2.6,7.08µM*,-16.7
Cc1ccc(-c2nc(NCC3CCCO3)sc2C)cc1 (stereo unspecified),-27.0%,?,-9.9%,0.4,11.2µM*,-3.2
COCCN1Cc2cccc(C(=O)Nc3cccc(-c4nc5ccccc5[nH]4)c3)c2C1=O,16.4µM*,4.61µM*,-16.5%,-7.1,-25.3%,-6.1
CCOc1ccc(-n2nc(C(=O)Nc3ccc4c(c3)OCCO4)c3ccccc3c2=O)cc1,nt,nt,nt,3.9,nt,nt
CC1(c2cccc3ccccc23)OC(=O)c2ccccc21 (stereo unspecified),?,?,nt,-1.2,nt,-15.7
CCCn1nc(C(=O)OCCO)c2ccccc2c1=O,nt,nt,nt,-0.1,nt,nt
CCOC(=O)C1=C(CNCc2ccc(C)cc2)NC(=O)NC1c1cc(C)ccc1C (stereo unspecified),?,20µM*,12.3%,-1.7,20.1%,6.8
CCc1ccc(-c2noc(CSc3nc4ccccc4o3)n2)cc1,nt,nt,nt,-17.7,nt,nt
NC(=S)N/N=C/c1c[nH]c2ccccc12,-6.2%,11.2%,?,0.1,2.51µM*,0.0
OCCN1CCN(c2ncnc3c2c(-c2ccccc2)cn3-c2ccc(F)cc2)CC1,25.9µM*,?,-16.4%,-21.6,-4.5%,-96.8*
Cc1ccccc1C(=O)N1CCN(Cc2cccc3cccnc23)CC1,nt,nt,nt,5.2,nt,nt
CCOC(=O)c1cc(-c2ccccc2)n(CC(=O)Nc2ccccc2OCC)c1C,9.2µM*,-81.1%,nt,3.1,nt,nt
Cc1ccc(CSCCNC(=O)NNC(=O)c2ccc(C)cc2)cc1,nt,nt,nt,-1.3,nt,nt
COc1ccc(C(=O)OCc2ccccc2F)c(OC)c1OC,nt,nt,nt,5.6,nt,nt
COc1cc(CNc2nc3c(C)cc(C)cc3s2)ccc1O,20.6µM*,?,-2.4%,1.4,-3.3%,-17.3
CCOC(=O)c1cc(-c2ccccc2)n(CCCC(=O)Nc2ccc(C)cc2C)c1C,?,?,nt,-2.1,nt,nt
COc1ccc(C(=O)Nc2cccc(/C(C)=N\NC(=O)c3ccoc3C)c2)cc1OC,?,?,nt,-12.5,nt,-50.4*
COc1cc(/C=C/C(=O)C23CC4CC(CC(C4)C2)C3)cc(Br)c1O,nt,nt,nt,3.3,nt,nt
O=C(O)CCn1cc(/C=C\C(=O)c2ccc(Cl)cc2)c(-c2cccc(Br)c2)n1,18.4µM*,?,?,-7.0,?,-93.0*
O=C(O)c1ccc(NC2=C/C(=N/S(=O)(=O)c3ccccc3)c3ccccc3C2=O)cc1,3.66µM*,2.59µM*,7.94µM*,51.9,11.2µM*,-97.5*
COc1ccccc1OCc1ccc(C(=O)NN)o1,4.7%,15.1%,0.1%,-5.5,-4.9%,11.6
